Bioassay records deposited in PubChem BioAssay by Emory University Molecular Libraries Screening Center.
ERa coact inh – blocks coactivator binding to human estrogen receptor alpha; TR-FRET ER-alpha LBD / SRC-1 peptide, estradiol-bound; AID 629; inhibition, % at 25.6 µM; P03372; 86,000 compounds, 1.7% hits; in the data active = inhibition above about 50%
Target sequence (P03372 whole entry, looked up, the tested form may be a part): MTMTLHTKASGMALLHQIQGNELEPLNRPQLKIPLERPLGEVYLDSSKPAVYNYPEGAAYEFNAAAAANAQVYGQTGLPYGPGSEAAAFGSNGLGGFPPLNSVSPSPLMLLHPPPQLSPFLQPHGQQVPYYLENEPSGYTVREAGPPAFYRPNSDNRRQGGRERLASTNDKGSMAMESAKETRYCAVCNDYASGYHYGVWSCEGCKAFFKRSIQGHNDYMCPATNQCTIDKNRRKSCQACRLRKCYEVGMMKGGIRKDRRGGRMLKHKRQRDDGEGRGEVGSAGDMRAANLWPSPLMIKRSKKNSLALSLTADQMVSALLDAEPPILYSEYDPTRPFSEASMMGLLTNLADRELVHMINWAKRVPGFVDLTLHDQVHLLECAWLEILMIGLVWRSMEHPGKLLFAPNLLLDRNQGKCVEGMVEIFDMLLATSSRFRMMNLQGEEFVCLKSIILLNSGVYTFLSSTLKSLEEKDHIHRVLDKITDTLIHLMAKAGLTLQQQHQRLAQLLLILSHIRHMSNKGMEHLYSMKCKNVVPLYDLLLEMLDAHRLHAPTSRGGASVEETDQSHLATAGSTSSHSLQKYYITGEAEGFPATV
Smad3 inh – blocks human Smad3 binding to FoxH1 peptide; inhibition, % at 25 µM; 88,000 compounds, 0.29% hits; AID 630; TR-FRET Smad3/Dy647-FoxH1 peptide binding, europium anti-His; P84022;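 active = compounds that reduce the energy-transfer binding signal between the protein and its labelled peptide by more than half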
ERa SRC1 pot – enhances coactivator binding to human estrogen receptor alpha; TR-FRET ERalpha-LBD/SRC-Cy5 coactivator binding, 2 h; 100 = basal binding, no effect; P03372; coactivator binding (% of control), % at 25.6 µM; 86,000 compounds, 1.3% hits; in the data active = activity above about 200%;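 also: binding measured in presence of low estradiol as agonist stimulus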
ERb SRC1 inh – blocks coactivator binding to human estrogen receptor beta; Q92731; TR-FRET ER-beta LBD / SRC1-Cy5 peptide binding; receptor agonist-loaded with 1 µM estradiol; inhibition, % at 25.6 µM; 86,000 compounds, 1.3% hits; AID 633;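 active = compounds whose percent inhibition of the receptor-coactivator binding signal exceeds about 50% in the single-dose screen, limit read from the data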
Each line names hits and unclear results; the compound was inactive in the other large screens; [ ] = remark or other dose. In the library only some 3.7% were active in any assay of this set; here they are far more common.

Cc1nn(-c2ccccc2)c2sc(C(=O)n3cccn3)cc12	none
COc1ccccc1NC(=O)NC(N)=O	ERb SRC1 inh 74
COc1cc(NC(=O)C2CC(=O)NC3=C2C(=O)CCC3)c(OC)cc1Cl (stereo unspecified)	none
Cc1cc(C)c2cc(CN(CCO)C(=O)Nc3ccc(Cl)cc3)c(=O)[nH]c2c1	ERa SRC1 pot 231.5
C/C(N[O-])=C(\C)[N+]([O-])=[Co].CC(=N\[O-])/C(C)=N/[O-].C[CH-][C@@H](C)O.c1ccncc1	Smad3 inh 66 (no result: ERa coact inh, ERa SRC1 pot, ERb SRC1 inh)
O=C(NCc1ccco1)c1ccccc1NS(=O)(=O)c1ccc(Br)s1	none
COc1ccccc1OCc1nnc(SCC(=O)c2cc(Cl)ccc2OC)o1	ERa SRC1 pot 322[fluorescence artefact?]
[N-]=[N+]=N[C@@H]1[C@@H](O)[C@H](CO)O[C@@H]1n1cnc2c(N)ncnc21	none (no result: ERa coact inh, ERa SRC1 pot, ERb SRC1 inh)
COc1cccc(-n2nnc3c(=O)n(Cc4ccc(Br)cc4)cnc32)c1	ERa coact inh 52[fluorescence artefact?], ERa SRC1 pot 354[fluorescence artefact?]
Cc1ccc(C2C(C#N)=C(N)SC(N)=C2C#N)o1	ERb SRC1 inh 66.8[fluorescence artefact?]
Cc1cc(C(=O)CSc2nnc(-c3ccccc3F)o2)c(C)n1Cc1cccs1	ERa SRC1 pot 309
COc1ccc([C@@H](Nc2ncccn2)c2cc3c(cc2O)OCO3)cc1	none (no result: ERa coact inh, ERa SRC1 pot, ERb SRC1 inh)
Cc1ccc2cc(CCNS(=O)(=O)c3ccc(F)cc3)c(=O)[nH]c2c1	ERa SRC1 pot 216
COc1ccc(CCN(Cc2cc3cccc(C)c3[nH]c2=O)C(=O)NC2CCCCC2)cc1OC	none
COc1ccc(NS(=O)(=O)c2ccc(SC)cc2)cc1	none
O=C(COC(=O)CCOc1ccccc1)NCc1ccco1	ERa coact inh 70.0, ERb SRC1 inh 61.7[fluorescence artefact?]
NC(=O)c1ccsc1NC(=O)c1cccs1	none
C=CCNC(=O)Nc1ccc2oc(C)nc2c1	ERb SRC1 inh 86[fluorescence artefact?]
CSc1ccccc1NC(=O)c1ccccc1N(C)S(C)(=O)=O	none
Cc1cc2nc(C)n(CCCNC(=O)Nc3cccc4ccccc34)c2cc1C	ERa coact inh 51[fluorescence artefact?]
Cc1cc(-c2ccco2)c(C#N)c2nc3ccccc3n12	ERa coact inh 81[fluorescence artefact?]
CCc1nnc(NC(=O)C2Cc3ccccc3CN2S(=O)(=O)c2cccs2)s1 (stereo unspecified)	ERa coact inh 55
CCCC(=O)Nc1cc(-c2nn(C)c(=O)c3ccccc23)ccc1OC	none
O=C(CSc1nnc(-c2cccs2)n1-c1ccccc1)N1CCCc2ccccc21	ERa SRC1 pot 889[fluorescence artefact?]
COc1ccccc1-n1cnnc1SCC(=O)c1cc(C)n(Cc2cccs2)c1C	none
CCOC(=O)Cc1csc(NC(=O)CCCCCN2C(=O)c3ccccc3C2=O)n1	none
COc1ccc(/C=N/n2cc(-c3ccc(OC)cc3)nc2N)cc1	ERa coact inh 77[fluorescence artefact?]
CN(CC(=O)NCc1ccc(Cl)cc1)S(=O)(=O)c1cccc2nsnc12	none
COc1cc(OC)cc(C(=O)OCc2cc3ccccc3[nH]c2=O)c1	ERa SRC1 pot 499[fluorescence artefact?]
Cc1conc1NC(c1cccs1)c1ccc2cccnc2c1O (stereo unspecified)	ERa coact inh 57[fluorescence artefact?]
CCCC(=O)Nc1ccc(-c2nc3cc(C)ccc3o2)cc1	none
O=C(Nc1sc2c(c1C(=O)NCc1ccco1)CCCC2)c1ccc2c(c1)OCO2	ERb SRC1 inh 62[fluorescence artefact?]
O=C(O)[C@@H](Br)[C@@H](Br)c1ccccc1[N+](=O)[O-]	none (no result: ERa coact inh, ERa SRC1 pot, ERb SRC1 inh)
COc1cc2c3nnc(-c4ccc(F)cc4)c-3cn(Cc3ccc(F)cc3)c2cc1OC	ERa SRC1 pot 481.1[fluorescence artefact?]
CC(=O)c1cccc(NC(=O)CN2C(=O)NC3(CCCCCCC3)C2=O)c1	ERa coact inh 56.6
C[C@@H]1C[C@H](C)CN(S(=O)(=O)c2cc(Cl)c(Oc3ccc([N+](=O)[O-])cc3Cl)c(Cl)c2)C1	none (no result: ERa coact inh, ERa SRC1 pot, ERb SRC1 inh)
CCn1c(=O)cc(C(=O)OC)sc1=Nc1ccc(F)c(F)c1	ERb SRC1 inh 95[fluorescence artefact?]
c1ccc(COc2ccc(OCCCN3CCCCC3)cc2)cc1	ERa coact inh 63[fluorescence artefact?]
COc1ccccc1-c1nn2c(-c3ccc(C(C)(C)C)cc3)nnc2s1	ERa SRC1 pot 241
O=C(CSc1nnc(-c2cccs2)n1-c1ccccc1)NCc1ccc2c(c1)OCO2	none
Nc1c(C(=O)NCCN2CCOCC2)c2nc3ccccc3nc2n1-c1ccc2c(c1)OCO2	ERa coact inh 63[fluorescence artefact?]
